Values joined by “and” are separate entries in the source; they are usually repeats but may differ in a detail not shown here. Equal values may be shown once. Records with an inconclusive call do not appear. Active and inactive are the calls of the source. Unless noted, no rule for the calls is given here.
What was measured:
[1] = qHTS Assay for Identifying Gametocytocidal Compounds (AID 743244; active = well fitted curve in the direction sought with a large enough effect; an effect the other way counts as inactive or inconclusive;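 also: % is scaled to controls: 0 for no effect and ±100 for the full control effect; actives lower the fluorescent signal which means gametocytes are killed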); settings: P. falciparum 3D7 stage III-V gametocytes, alamarBlue, 72 h; max response: stronger effect = lower value
Outline: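 Viability read-out was resazurin reduction (alamarBlue, 24 h) measured at Ex 525/Em 598 nm. Beforehand, late-stage (III-V) 3D7 P. falciparum gametocytes at 20,000 cells/well were incubated with compound 72 h at 37C under 5% CO2.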

[2] = qHTS profiling for inhibitors of Plasmodium falciparum (3D7) proliferation (AID 743322);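 also: infected erythrocytes exposed to compound for 72 h before lysis; 100% = DMSO vehicle wells and 0% = 0.29 µM artemisinin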; settings: P. falciparum 3D7 proliferation; at 28.7 µM (top of the series) unless noted
Outline: (§1)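 Erythrocytes infected with P. falciparum (0.3% parasitemia, 2.5% hematocrit) incubated with compounds 72 h at 37 C, 5% CO2. Lysis with saponin/Triton buffer containing SYBR Green I, overnight at room temperature in the dark; DNA fluorescence (485/535 nm) normalised to 0.29 uM artemisinin and DMSO.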

[3] = qHTS profiling for inhibitors of Plasmodium falciparum (DD2) proliferation (AID 743323); settings: lower = more inhibition; at 28.7 µM (top of the series) unless noted
Outline: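 P. falciparum Dd2-infected erythrocytes (0.3% parasitemia, 2.5% hematocrit) exposed 72 h at 37 C, 5% CO2. Lysis with SYBR Green, overnight at room temperature, fluorescence 485/535 nm; normalized to 0.29 uM artemisinin and DMSO.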

[4] = qHTS profiling for inhibitors of Plasmodium falciparum (HB3) proliferation (AID 743324; active = well fitted curve in the direction sought with a large enough effect; an effect the other way counts as inactive or inconclusive;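 also: 100% = DMSO vehicle wells and 0% = artemisinin-treated control wells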); settings: Plasmodium falciparum HB3 blood-stage proliferation; at 28.7 µM (top of the series) unless noted
Outline: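 P. falciparum HB3 grown in erythrocytes (0.3% parasitemia, 2.5% hematocrit final) with compound for 72 h at 37 C, 5% CO2. Parasite DNA detected by SYBR Green after saponin/triton lysis overnight; normalized to 0.29 uM artemisinin and DMSO.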

[5] = qHTS profiling of the MIPE4 collection as inhibitors of Plasmodium falciparum (3D7) proliferation (AID 743344);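 also: scaled between DMSO vehicle wells and 0.29 µM artemisinin as full inhibition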; settings: P. falciparum 3D7 in erythrocytes, SYBR Green DNA fluorescence, 72 h; at 28.5 µM (top of the series) unless noted
Outline: as §1

[6] = qHTS profiling of the MIPE4 collection as inhibitors of Plasmodium falciparum (DD2) proliferation (AID 743345); settings: P. falciparum Dd2 in erythrocytes, SYBR Green DNA, 72 h; at 28.5 µM (top of the series) unless noted
Outline: as §1

[7] = qHTS profiling of the MIPE4 collection as inhibitors of Plasmodium falciparum (DD2) proliferation (Rep 2) (AID 743346); settings: P. falciparum Dd2 in erythrocytes, SYBR Green DNA, 72 h; at 28.5 µM (top of the series) unless noted
Outline: as §1

## Nc1nc2[nH]cc(CCc3ccc(C(=O)N[C@@H](CCC(=O)O)C(=O)O)cc3)c2c(=O)[nH]1
[1]
  max response: 97.2% (inactive) and -5.73% (inactive)
[2]
  remaining parasite growth % (stronger effect = lower value): 14.6%
[3]
  activity, percent of control: 10.6%
[4]
  remaining proliferation (% of control), lower = more inhibition: 4.66%
[5]
  parasite growth, % of DMSO control: 55.6%
[6]
  parasite growth remaining, % of DMSO control (lower = more inhibition): 48.3%
[7]
  parasite growth, % of control (lower = inhibition): 26.3%

## COc1ccc(C2=N[C@H](c3ccc(Cl)cc3)[C@H](c3ccc(Cl)cc3)N2C(=O)N2CCNC(=O)C2)c(OC(C)C)c1
[1]
  max response: 18.2% (inactive)
[2]
  remaining parasite growth % (stronger effect = lower value): 52.3%
[3]
  activity, percent of control: 50.5%
[4]
  remaining proliferation (% of control), lower = more inhibition: 23.2%
[5]
  parasite growth, % of DMSO control: 17.5%
[6]
  parasite growth remaining, % of DMSO control (lower = more inhibition): 54.6%
[7]
  parasite growth, % of control (lower = inhibition): 11.8%

## COc1ccc(CC2=NN3C([C@@H](CCc4ccccc4)[C@@H](C)O)=NC(C)C3C(=O)N2)cc1OC (stereo not given in full)
[1]
  max response: -6.02% (inactive)
[2]
  remaining parasite growth % (stronger effect = lower value): 71.5%
[3]
  activity, percent of control: 64.6%
[4]
  remaining proliferation (% of control), lower = more inhibition: 17.1%
[5]
  parasite growth, % of DMSO control: 87.2%
[7]
  parasite growth, % of control (lower = inhibition): 46.9%

## COc1ccc(-c2c(-c3ccc(O)cc3O)n[nH]c2C)cc1
[1]
  max response: 3.95% (inactive)
[2]
  remaining parasite growth % (stronger effect = lower value): 1.98%
[3]
  activity, percent of control: 5.32%
[4]
  remaining proliferation (% of control), lower = more inhibition: 0.491%
[5]
  parasite growth, % of DMSO control: 47% [at 57.5 µM]
[6]
  parasite growth remaining, % of DMSO control (lower = more inhibition): 61.8% [at 57.5 µM]
[7]
  parasite growth, % of control (lower = inhibition): 45.5% [at 57.5 µM]

## CN(C(=O)c1ccc(F)cc1C(F)(F)F)C1CCN(c2nnc(-c3ccnn3C)c3ccccc23)CC1
[1]
  max response: 1.04% (inactive)
[2]
  remaining parasite growth % (stronger effect = lower value): 59.4%
[3]
  activity, percent of control: 71.6%
[5]
  parasite growth, % of DMSO control: 16.1%
[6]
  parasite growth remaining, % of DMSO control (lower = more inhibition): 61.1%
[7]
  parasite growth, % of control (lower = inhibition): 45.1%

## CN(C)c1ccc(C2Nc3ccc4ccccc4c3C3=C2C(=O)CC(C)(C)C3)cc1Br (stereo not given)
[1]
  max response: -26.5% (inactive)
[2]
  remaining parasite growth % (stronger effect = lower value): 2.48%
[3]
  activity, percent of control: 6.15%
[4]
  remaining proliferation (% of control), lower = more inhibition: 1.79%
[5]
  parasite growth, % of DMSO control: 28.5%
[6]
  parasite growth remaining, % of DMSO control (lower = more inhibition): 15%
[7]
  parasite growth, % of control (lower = inhibition): 33.7%

## Cc1ccccc1C(C(=O)NC1CCCC1)N(C(=O)Cn1cnc2ccccc21)c1cccc(F)c1 (stereo not given)
[1]
  max response: -12.2% (inactive)
[2]
  remaining parasite growth % (stronger effect = lower value): 45.1%
[3]
  activity, percent of control: 58.9%
[4]
  remaining proliferation (% of control), lower = more inhibition: 34.4%
[5]
  parasite growth, % of DMSO control: 72.9%
[6]
  parasite growth remaining, % of DMSO control (lower = more inhibition): 65.6%
[7]
  parasite growth, % of control (lower = inhibition): 38%

## C[C@]12CC[C@H](O)CC1=CC[C@@H]1[C@H]2CC[C@]2(C)C(c3cccnc3)=CC[C@H]12
[1]
  max response: -8.9% (inactive)
[2]
  remaining parasite growth % (stronger effect = lower value): -0.476%
[3]
  activity, percent of control: 1.24%
[4]
  remaining proliferation (% of control), lower = more inhibition: 24.9%
[5]
  parasite growth, % of DMSO control: 7.02% [at 9.64 µM]
[6]
  parasite growth remaining, % of DMSO control (lower = more inhibition): 10% [at 9.64 µM]
[7]
  parasite growth, % of control (lower = inhibition): 24.8% [at 9.64 µM]

## COc1ccccc1-c1cccc(-c2c(O)c3cc(C#N)c(Cl)cc3[nH]c2=O)c1
[1]
  max response: 99.8% (inactive)
[2]
  remaining parasite growth % (stronger effect = lower value): 97.4%
[3]
  activity, percent of control: 76%
[4]
  remaining proliferation (% of control), lower = more inhibition: 74.9%
[5]
  parasite growth, % of DMSO control: 37.5% [at 57.5 µM]
[6]
  parasite growth remaining, % of DMSO control (lower = more inhibition): 84.4% [at 57.5 µM]
[7]
  parasite growth, % of control (lower = inhibition): 32.5% [at 57.5 µM]

## Fc1ccc(Cl)cc1-c1nc(Nc2ccncc2)c2nccnc2n1
[1]
  max response: -14.2% (inactive)
[2]
  remaining parasite growth % (stronger effect = lower value): 5.45%
[3]
  activity, percent of control: 25.3%
[4]
  remaining proliferation (% of control), lower = more inhibition: 13.2%
[5]
  parasite growth, % of DMSO control: 22.1%
[6]
  parasite growth remaining, % of DMSO control (lower = more inhibition): 37%
[7]
  parasite growth, % of control (lower = inhibition): 30.8%

## S=C(NCc1ccc2c(c1)OCO2)N1CCN(c2ncnc3c2oc2ccccc23)CC1
[1]
  max response: -9.54% (inactive)
[2]
  remaining parasite growth % (stronger effect = lower value): 75.4%
[3]
  activity, percent of control: 87.1%
[4]
  remaining proliferation (% of control), lower = more inhibition: 28.7%
[5]
  parasite growth, % of DMSO control: 20.8% [at 57.5 µM]
[6]
  parasite growth remaining, % of DMSO control (lower = more inhibition): 66.7% [at 57.5 µM]
[7]
  parasite growth, % of control (lower = inhibition): 63.5% [at 57.5 µM]

## CCn1c(-c2nonc2N)nc2cnc(Oc3cccc(NC(=O)c4ccc(OCCN5CCOCC5)cc4)c3)cc21
[1]
  max response: 33.1% (inactive)
[2]
  remaining parasite growth % (stronger effect = lower value): 15.3%
[3]
  activity, percent of control: 20.7%
[4]
  remaining proliferation (% of control), lower = more inhibition: 14.7%
[5]
  parasite growth, % of DMSO control: 13.1%
[6]
  parasite growth remaining, % of DMSO control (lower = more inhibition): 57.9%
[7]
  parasite growth, % of control (lower = inhibition): 22.1%

## O=S(=O)(N=Cc1c(O)ccc2ccccc12)c1cccs1
[1]
  max response: -5.04% (inactive)
[2]
  remaining parasite growth % (stronger effect = lower value): 85.7%
[3]
  activity, percent of control: 92.2%
[4]
  remaining proliferation (% of control), lower = more inhibition: 82.6%
[5]
  parasite growth, % of DMSO control: 75.2%
[6]
  parasite growth remaining, % of DMSO control (lower = more inhibition): 91.9%
[7]
  parasite growth, % of control (lower = inhibition): 63.3%

## Cc1cc2c(F)c(Oc3ncnn4cc(OC[C@@H](C)O)c(C)c34)ccc2[nH]1
[1]
  max response: -5% (inactive)
[2]
  remaining parasite growth % (stronger effect = lower value): 101%
[3]
  activity, percent of control: 101%
[4]
  remaining proliferation (% of control), lower = more inhibition: 75.1%
[5]
  parasite growth, % of DMSO control: 46.6%
[6]
  parasite growth remaining, % of DMSO control (lower = more inhibition): 93.1%
[7]
  parasite growth, % of control (lower = inhibition): 54.4%

## COc1ccccc1[C@H](c1cccc2ccccc12)[C@@](C)(C#N)C(=O)N1CCC(c2cccc(C(F)(F)F)c2)CC1
[1]
  max response: -0.358% (inactive)
[2]
  remaining parasite growth % (stronger effect = lower value): 1.65%
[3]
  activity, percent of control: 1.44%
[4]
  remaining proliferation (% of control), lower = more inhibition: 0.956%
[5]
  parasite growth, % of DMSO control: 5.47%
[6]
  parasite growth remaining, % of DMSO control (lower = more inhibition): 8.96%
[7]
  parasite growth, % of control (lower = inhibition): 9.97%

## Cn1c(=O)c(F)c(Nc2ccc(I)cc2F)c2c(=O)n(C[C@@H](O)CO)cnc21
[1]
  max response: -1.37% (inactive)
[2]
  remaining parasite growth % (stronger effect = lower value): 83.3%
[3]
  activity, percent of control: 71.7%
[4]
  remaining proliferation (% of control), lower = more inhibition: 68.4%
[5]
  parasite growth, % of DMSO control: 12.8%
[6]
  parasite growth remaining, % of DMSO control (lower = more inhibition): 86.9%
[7]
  parasite growth, % of control (lower = inhibition): 24.5%

Reference: PubChem BioAssay (NCATS)
